Assay results reported in PubChem BioAssay (Tox21).
Values joined by “and” are separate entries in the source; they are usually repeats but may differ in a detail not shown here. Equal entries are not always repeated. Results filed as inconclusive are left out. A call without a number means that no potency is given here. Active and inactive are the calls of the source. Unless noted, calls come from the whole dose curve; as a rule, active = well fitted curve in the direction sought with a large enough effect in the repeat runs; inconclusive = weak or mixed curves; inactive = no such curve, though single readings can be large; an effect the other way counts as inactive or inconclusive.

Key:
[1] = qHTS assay to identify small molecule antagonists of the retinoid acid receptor (RAR) signaling pathway - cell viability counter screen (AID 1159551); details: C3RL4 cells viability, ATP luminescence (CellTiter-Glo), 6 h; series mostly up to 92.4 µM; note: nearly all actives have a fitted effect of over 35% in size
Procedure, shortened: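 Retinol-stimulated (1 uM final) C3RL4 cells, compound 6 h, 37 C; readout CellTiter-Glo luminescence (ATP) after 30 min RT incubation.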

[2] = qHTS assay to identify small molecule antagonists of the retinoic acid receptor (RAR) signaling pathway (AID 1159552; note: nearly all actives have a fitted effect of over 50% in size; note: potency is the fitted concentration of half-maximal effect); details: C3RL4 RARE luciferase reporter, retinol-stimulated, 6 h; series mostly up to 92.4 µM
Procedure, shortened: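 Test chemicals and DMSO controls were pin-transferred onto C3RL4 cells a day after seeding; retinol (1 uM final) followed at once. Luminescent reporter output was quantified after 6 hr of co-incubation and 30 min with detection reagent.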

[3] = qHTS assay to identify small molecule agonists of the retinoic acid receptor (RAR) signaling pathway (AID 1159553); details: C3RL4 RARE luciferase reporter, agonist, 6 h; series mostly up to 73.3 µM; note: potency is the fitted concentration of half-maximal effect
Procedure, shortened: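 Reporter readout comes from luciferase under RARE control in C3RL4 cells; compound exposure lasts 6 hr at 37 C in 5% CO2, and luminescence is recorded following a 30 min room-temperature incubation with reagent.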

[4] = qHTS assay to identify small molecule antagonists of the estrogen related receptor (ERR) signaling pathway from Tox21 library - cell viability counter screen (AID 1224834); details: ERR reporter cells viability, CellTiter-Fluor, 17.5 h; series mostly up to 92.4 µM; note: nearly all actives have a fitted effect of over 30% in size; note: potency is the fitted concentration of half-maximal effect
Procedure, shortened: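 After 17.5 h of compound exposure at 37 C, ERR cells are incubated with CellTiter-Fluor for 30 min and fluorescence intensity serves as the viability measure.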

[5] = target: Luciferin 4-monooxygenase (Photinus pyralis) (UniProt P08659); experiment: qHTS assay to identify small molecule inhibitors of firefly luciferase (AID 1224835); note: nearly all actives have a fitted effect of over 25% in size; note: potency is the fitted concentration of half-maximal effect; details: purified P. pyralis luciferase, luminescence inhibition; series mostly up to 115 µM
Luciferin 4-monooxygenase (Photinus pyralis), sequence (P08659 whole entry, looked up): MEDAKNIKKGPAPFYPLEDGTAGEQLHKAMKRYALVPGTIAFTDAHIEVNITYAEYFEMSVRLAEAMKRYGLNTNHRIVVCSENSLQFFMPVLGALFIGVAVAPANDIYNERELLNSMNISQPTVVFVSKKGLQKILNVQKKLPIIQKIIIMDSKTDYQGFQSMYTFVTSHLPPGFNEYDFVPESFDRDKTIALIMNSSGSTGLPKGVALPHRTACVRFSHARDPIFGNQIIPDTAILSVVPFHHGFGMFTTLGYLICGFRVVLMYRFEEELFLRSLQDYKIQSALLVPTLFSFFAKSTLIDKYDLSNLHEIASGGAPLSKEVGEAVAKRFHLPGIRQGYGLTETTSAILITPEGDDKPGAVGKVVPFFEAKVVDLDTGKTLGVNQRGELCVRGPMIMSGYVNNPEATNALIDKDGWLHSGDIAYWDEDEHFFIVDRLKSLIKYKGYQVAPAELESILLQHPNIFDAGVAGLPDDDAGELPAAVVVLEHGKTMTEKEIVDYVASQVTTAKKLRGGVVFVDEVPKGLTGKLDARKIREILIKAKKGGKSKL
Procedure, shortened: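 Biochemical qHTS: compounds run as interplate titrations against purified firefly enzyme, with D-luciferin and ATP each at its KM concentration. Light output recorded by CCD imaging.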

[6] = qHTS assay to identify small molecule agonists of the constitutive androstane receptor (CAR) signaling pathway - cell viability counter screen (AID 1224836); details: HepG2-CYP2B6-hCAR viability, CellTiter-Fluor, 23 h, PK11195 added to every well; series mostly up to 92.4 µM; note: nearly all actives have a fitted effect of over 45% in size; note: potency is the fitted concentration of half-maximal effect
Procedure, shortened: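 23 h treatment, 37 C, 5% CO2. Cell line: HepG2 stably expressing hCAR with a CYP2B6-2.2kb construct. Co-treatment: PK11195, 0.75 uM final. Read-out: CellTiter-Fluor fluorescence intensity.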

[7] = qHTS assay to identify small molecule antagonists of the constitutive androstane receptor (CAR) signaling pathway - cell viability counter screen (AID 1224837); details: HepG2-CYP2B6-hCAR viability, CellTiter-Fluor, 23 h, co-treated with 50 nM CITCO; series mostly up to 92.4 µM; note: nearly all actives have a fitted effect of over 45% in size; note: potency is the fitted concentration of half-maximal effect
Procedure, shortened: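 Counter screen run in HepG2-CYP2B6-hCAR cells: 4 hr settle, compound titration (15 concentrations) with 50 nM CITCO, 23 hr at 37 C/5% CO2, CellTiter-Fluor fluorescence.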

[8] = target: Nuclear receptor subfamily 1 group I member 3 (Homo sapiens) (UniProt Q14994); experiment: qHTS assay to identify small molecule antagonists of the constitutive androstane receptor (CAR) signaling pathway (AID 1224838); details: HepG2-CYP2B6-hCAR luciferase, CITCO-stimulated, 24 h; series mostly up to 92.4 µM;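 note: HepG2 cells stably expressing hCAR with CYP2B6 luciferase reporter stimulated by CITCO; nearly all actives have a fitted effect of over 40% in size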; note: potency is the fitted concentration of half-maximal effect
Nuclear receptor subfamily 1 group I member 3 (Homo sapiens), sequence (Q14994 whole entry, looked up): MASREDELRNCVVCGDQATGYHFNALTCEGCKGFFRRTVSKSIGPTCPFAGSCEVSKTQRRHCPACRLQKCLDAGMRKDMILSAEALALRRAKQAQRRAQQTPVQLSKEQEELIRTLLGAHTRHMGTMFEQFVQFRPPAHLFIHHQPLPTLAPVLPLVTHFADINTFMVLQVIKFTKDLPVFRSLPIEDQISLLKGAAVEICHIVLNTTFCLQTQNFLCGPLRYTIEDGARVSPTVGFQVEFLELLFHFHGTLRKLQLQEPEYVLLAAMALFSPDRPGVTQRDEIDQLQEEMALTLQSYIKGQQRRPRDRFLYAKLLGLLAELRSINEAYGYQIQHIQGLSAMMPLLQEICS
Procedure, shortened: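 Cell line: HepG2 double-stable for hCAR and CYP2B6-2.2kb reporter. Agonist: CITCO, 50 nM final. Compounds: 15 concentrations, 24 h, 37 C. Detection: ONE-Glo luminescence.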

[9] = target: Nuclear receptor subfamily 1 group I member 3 (Homo sapiens) (UniProt Q14994); experiment: qHTS assay to identify small molecule agonists of the constitutive androstane receptor (CAR) signaling pathway (AID 1224839); details: HepG2 hCAR CYP2B6-luciferase, agonist mode, 24 h; series mostly up to 92.4 µM; note: nearly all actives have a fitted effect of over 15% in size; note: potency is the fitted concentration of half-maximal effect
Procedure, shortened: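 Compounds tested at 15 concentrations on HepG2 cells stably harbouring hCAR and CYP2B6-2.2kb reporter constructs, co-treated with PK11195 (0.75 uM final), 24 h at 37 C; luminescent reporter signal quantified.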

[10] = qHTS assay to identify small molecule antagonists of the estrogen related receptor signaling pathway with the pleiotropic PPARgamma coactivator (PGC) from Tox21 10K library - cell viability counter screen (AID 1224840; active = well fitted cell-killing curve with a large enough effect in the repeat runs, not every such curve was filed as active; note: nearly all actives have a fitted effect of over 40% in size; note: potency is the fitted concentration of half-maximal effect); details: PGC/ERR reporter cells viability, CellTiter-Fluor, 17.5 h; series mostly up to 92.4 µM
Procedure, shortened: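 Following seeding of 2,000 PGC/ERR cells/well and 6 hours' incubation, test compounds were delivered in DMSO. The plates then sat 17.5 hours at 37 C before a fluorogenic live-cell protease reagent (CellTiter-Fluor) was read after 30 min.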

[11] = qHTS assay to identify small molecule antagonists of the estrogen related receptor signaling pathway with the pleiotropic PPARgamma coactivator (PGC) from Tox21 10K library (AID 1224841; call rule not given here; note: actives are mostly falling curves and most rising ones were filed inactive; nearly all actives have a fitted effect of over 50% in size; note: potency is the fitted concentration of half-maximal effect); details: PGC/ERR reporter cell line, ONE-Glo luciferase, 18 h; series mostly up to 92.4 µM
Procedure, shortened: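 qHTS antagonist format: PGC/ERR cells, 2k/well, compound in DMSO by pin transfer after 6 h attachment, 18 h treatment at 37 C, One-Glo luminescence read at 30 min.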

[12] = target: Thyrotropin receptor (Homo sapiens) (UniProt P16473); experiment: qHTS assay to identify small molecule agonists of the thyroid stimulating hormone receptor (TSHR) signaling pathway (AID 1224843; calls by dose curve; note: nearly all actives have a fitted effect of over 45% in size); details: TSHR-HEK293 cells, cAMP HTRF, agonist mode, 30 min; series mostly up to 92.4 µM
Thyrotropin receptor (Homo sapiens), sequence (P16473 whole entry, looked up): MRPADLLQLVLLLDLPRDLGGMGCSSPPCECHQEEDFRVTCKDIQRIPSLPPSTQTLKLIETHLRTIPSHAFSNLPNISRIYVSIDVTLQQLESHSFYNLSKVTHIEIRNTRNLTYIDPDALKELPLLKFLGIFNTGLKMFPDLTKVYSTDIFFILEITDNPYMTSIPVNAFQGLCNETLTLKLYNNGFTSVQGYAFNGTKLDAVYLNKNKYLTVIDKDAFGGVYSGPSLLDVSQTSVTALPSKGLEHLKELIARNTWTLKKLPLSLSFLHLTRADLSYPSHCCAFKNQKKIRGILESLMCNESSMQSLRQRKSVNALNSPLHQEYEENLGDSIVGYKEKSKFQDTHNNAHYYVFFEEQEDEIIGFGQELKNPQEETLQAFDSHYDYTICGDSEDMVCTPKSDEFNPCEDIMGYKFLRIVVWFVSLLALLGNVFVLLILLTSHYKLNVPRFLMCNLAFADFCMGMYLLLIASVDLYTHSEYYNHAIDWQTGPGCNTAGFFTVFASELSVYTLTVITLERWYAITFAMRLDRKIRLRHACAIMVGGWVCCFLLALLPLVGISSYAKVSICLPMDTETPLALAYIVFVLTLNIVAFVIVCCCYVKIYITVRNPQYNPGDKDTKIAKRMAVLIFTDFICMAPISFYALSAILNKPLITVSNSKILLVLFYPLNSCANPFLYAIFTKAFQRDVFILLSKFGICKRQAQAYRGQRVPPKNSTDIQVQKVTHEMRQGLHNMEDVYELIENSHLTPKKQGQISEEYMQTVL
Procedure, shortened: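 Steps: seed 800 TSHR-HEK293 cells per well; add test compound and hold 30 min at ambient temperature; dispense cAMP-d2 then anti-cAMP cryptate; incubate 1 h at ambient; measure fluorescence intensity.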

[13] = qHTS assay to identify small molecule agonists of the RXR signaling pathway - cell viability counter screen (AID 1159529); details: RXR-alpha-bla HEK293T viability, CellTiter-Glo, 16 h; series mostly up to 76.8 µM; note: nearly all actives have a fitted effect of over 50% in size; note: potency is the fitted concentration of half-maximal effect
Procedure, shortened: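 Compounds dissolved in DMSO were pinned onto HEK 293T cells carrying a beta-lactamase reporter under RXR-alpha control and incubated 16 hr. Cytotoxicity was then quantified by CellTiter-Glo luminescence.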

[14] = qHTS assay to identify small molecule agonists of the estrogen related receptor signaling pathway with the pleiotropic PPARgamma coactivator (PGC) from Tox21 10K library (AID 1224842); details: PGC/ERR reporter cell line, luciferase ONE-Glo, 18 h; series mostly up to 92.4 µM; note: nearly all actives have a fitted effect of over 15% in size
Procedure, shortened: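 PGC/ERR reporter cell line, 2,000 cells per well, incubated 6 h at 37 C before 23 nL compound in DMSO was added. After 18 h at 37 C, One-Glo luminescence read following 30 min at room temperature.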

[15] = qHTS assay to identify small molecule antagonists of the estrogen related receptor (ERR) signaling pathway - cell viability counter screen (AID 1224818); details: ERR reporter cell line viability counter screen; series mostly up to 46.1 µM
Procedure, shortened: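 After a 6 h pre-incubation, ERR cells were dosed by pin tool with compounds, positive/negative controls or DMSO alone. Following 17.5 h at 37 C and 30 min with CellTiter-Fluor, fluorescence was recorded.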

[16] = qHTS assay to identify small molecule antagonists of the estrogen related receptor (ERR) signaling pathway (AID 1224819;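 note: luminescence from an ERR-driven luciferase reporter measured with One-Glo reagent; nearly all actives have a fitted effect of over 50% in size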); details: ERR reporter cell line, luciferase inhibition; series mostly up to 46.1 µM
Procedure, shortened: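 Luminescence readout (One-Glo, 30 min, RT) of ERR cell line after 18 h compound exposure at 37 C; cells seeded 2,000/well, pre-incubated 6 h, compounds pinned from DMSO stocks.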

[17] = qHTS assay to identify small molecule agonists of the estrogen related receptor (ERR) signaling pathway (AID 1224820); details: ERR reporter cell line, luciferase agonist mode; series mostly up to 46.1 µM
Procedure, shortened: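 Quantitative HTS of the LOPAC library used NTP ERR reporter cells treated 18 h at 37 C. Signal is luminescence after One-Glo addition and a 30 min room-temperature incubation.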

[18] = qHTS assay to identify small molecule antagonists of the estrogen related receptor signaling pathway with the pleiotropic PPARgamma coactivator (PGC) cell viability counter screen (AID 1224822); details: ERR/PGC reporter cell line viability counter screen; series mostly up to 46.1 µM
Procedure, shortened: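 PGC/ERR cells were plated at 2,000 per well and allowed 6 h to settle before compound addition. Following 17.5 h at 37 C, CellTiter-Fluor reagent was added and fluorescence was read 30 min later.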

Structure (SMILES) | Potency [1] | Potency [2] | Potency [3] | Potency [4] | Potency [5] | Potency [6] | Potency [7] | Potency [8] | Potency [9] | Potency [10] | Potency [11] | Potency [12] | Potency [13] | Potency [14] | outcome [15] | outcome [16] | outcome [17] | outcome [18]
c1ccc2c(c1)sc1ccccc12 | inactive | inactive | inactive | inactive | 31.7 µM (active) | inactive | inactive | inactive | inactive | inactive | inactive | inactive |  |  |  |  |  | 
Nc1ccccc1C(=O)OCCc1ccccc1 |  | inactive | 173 nM (active) and 122 nM (active) |  | 897 nM (active) and 796 nM (active) | inactive | inactive | inactive | 54.7 µM (active) and 27.3 µM (active) | inactive | inactive |  | inactive |  |  |  |  | 
C=C(C)C(=O)OCCCCOC(=O)C(=C)C |  | inactive | inactive | inactive |  | inactive | inactive | inactive | inactive |  | inactive | inactive | inactive | inactive |  |  |  | 
C[C@@H]1C[C@@H]([C@H](O)CC2CC(=O)NC(=O)C2)C(=O)[C@@H](C)C1 |  |  |  | 430 nM (active) and 154 nM (active) and 266 nM (active) | inactive | 969 nM (active) | 765 nM (active) and 611 nM (active) |  |  | inactive | 682 nM (active) and 433 nM (active) and 531 nM (active) | inactive | inactive |  |  |  |  | 
CCCCC(CC)COC(=O)c1c(Br)c(Br)c(Br)c(Br)c1C(=O)OCC(CC)CCCC (centres undefined) |  |  | inactive | inactive | inactive | inactive | inactive | inactive |  | inactive |  |  | inactive |  |  |  |  | 
Cc1cccc(C)c1NC1=NCCCS1 | inactive | inactive | inactive | inactive | inactive | inactive | inactive |  |  | inactive |  | inactive |  |  | inactive | inactive | inactive | inactive
CCCBr |  |  | inactive | inactive | inactive | inactive | inactive |  |  | inactive |  | inactive | inactive |  |  |  |  | 
CN(C)c1ccc(N=O)cc1 |  | 24.4 µM (active) |  | 27.4 µM (active) and 48.6 µM (active) |  | 27.4 µM (active) and 43.3 µM (active) | 30.7 µM (active) and 27.3 µM (active) | 43.4 µM (active) and 43.3 µM (active) | 4.87 µM (active) | 19.4 µM (active) and 30.6 µM (active) | inactive |  | 34.8 µM (active) |  |  |  |  | 
